# Measurements: article PMC5540273 (PLoS ONE, 2017)
# Tests used:
# Settings in all cases: concentration: 1 μM, replicates: in singlicate; n = 1
# GRK1 = tested on: GRK1
# GRK2 = tested on: T1, GRK2
# T1 construct: gene ADRBK1
# GRK3 = tested on: T2, GRK3
# T2 construct: gene ADRBK2
# GRK4 = tested on: GRK4
# GRK7 = tested on: GRK7
# GSK3A = tested on: GSK3A
# GSK3B = tested on: GSK3B
# HASPIN = tested on: T3, HASPIN
# T3 construct: gene GSG2
# HCK = tested on: HCK
# HIPK1 = tested on: HIPK1
# HIPK2 = tested on: HIPK2
# HIPK3 = tested on: HIPK3
# HIPK4 = tested on: HIPK4
# HPK1 = tested on: HPK1
# HUNK = tested on: HUNK
# ICK = tested on: ICK
# IGF1R = tested on: IGF1R
# IKK-alpha = tested on: T4, IKK-alpha
# T4 construct: gene CHUK
# IKK-beta = tested on: T5, IKK-beta
# T5 construct: gene IKBKB
# IKK-epsilon = tested on: T6, IKK-epsilon
# T6 construct: gene IKBKE
# 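Also: KINOMEscan kinase panel screen.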
Compound,%Inh (GRK1) [%],%Inh (GRK2) [%],%Inh (GRK3) [%],%Inh (GRK4) [%],%Inh (GRK7) [%],%Inh (GSK3A) [%],%Inh (GSK3B) [%],%Inh (HASPIN) [%],%Inh (HCK) [%],%Inh (HIPK1) [%],%Inh (HIPK2) [%],%Inh (HIPK3) [%],%Inh (HIPK4) [%],%Inh (HPK1) [%],%Inh (HUNK) [%],%Inh (ICK) [%],%Inh (IGF1R) [%],%Inh (IKK-alpha) [%],%Inh (IKK-beta) [%],%Inh (IKK-epsilon) [%]
C[C@@H]1CCN(C(=O)CO)C[C@@H]1N(C)c1ncnc2[nH]ccc12,16,17,22,0,25,0,0,8,25,15,0,0,0,0,0,0,0,0,0,0
Cn1ccc2ncnc(Nc3ccc(Oc4cccc(Cl)c4)c(Cl)c3)c21,25,51,0,7,20,22,23,21,25,32,37,22,3,2,0,12,0,3,7,11
CNc1nccc(-c2c(-c3ccc(F)cc3)ncn2C2CCN(C)CC2)n1 [SB-222903],0,90,0,0,0,3,0,6,26,10,5,0,0,0,39,0,0,0,0,0
Nc1nc(-c2ccc3c(N)n[nH]c3c2)cc(N2CCC[C@@H](C(=O)Nc3ccccc3)C2)n1.O=C(O)C(F)(F)F.O=C(O)C(F)(F)F [GSK2288359],0,0,0,27,0,20,14,0,0,0,0,6,1,32,0,12,100,0,0,29
Cc1ccc(C)c(NC(=O)NCCNc2ccnc(Nc3ccc(F)cc3)n2)c1 [GSK1379878],0,0,17,0,0,3,0,4,0,0,0,0,0,28,0,0,0,0,0,9
COc1ccc(Nc2nccc(N3CCC(NC(=O)c4cccc(NC(C)=O)c4)C3)n2)cc1 (centres unmarked) [GSK1379732],0,2,49,0,0,4,0,46,0,0,13,0,0,43,28,0,0,0,0,19
Clc1cc(Nc2ncnc3cc[nH]c23)ccc1OCc1ccccn1,15,0,9,25,14,6,7,0,41,28,19,27,0,0,13,18,0,9,20,27
COC(=O)c1c(-c2ccccc2)c2cc(Cl)ccc2c(=O)n1Cc1ccc(S(C)(=O)=O)cc1,0,0,15,12,15,0,0,27,14,14,24,0,0,0,0,32,0,0,0,0
O=C(Nc1ccccc1)Nc1ccc(Oc2ccc3nccn3n2)cc1,11,0,0,17,0,14,0,0,7,26,0,0,4,0,9,0,0,0,0,0
COc1ccc(NC(=O)Nc2ccc(C)c(-c3ccc(C(=O)Nc4ccncc4)cc3)c2)cc1 [GSK1398475],0,0,11,0,0,15,7,0,0,0,0,4,0,47,7,0,0,0,0,0
